The list is not random: actives were taken first. Their share in the collection is about 2.6%.
p53ts 32C kill = qHTS Screen for Compounds that Selectively Target Cancer Cells with p53 Mutations: Cytotoxicity of p53ts Cells at the Permissive Temperature; H1299-p53A138V at 32C, ATP luminescence viability, 24 h; Potency, µM (series often up to 46.1 µM), actives largely listed as cytotoxic; AID 924, 2007; 130,000 tested, 0.93% active; further: nearly all actives have a fitted effect of over 55% in size
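Viability by ATPlite luminescence after 24 h compound treatment (up to 46 uM) at the permissive 32C. Cells are H1299 carrying p53 A138V. Scale runs from DMSO basal to 100 uM tamoxifen as full kill; AC50 from Hill fits.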
Luciferase inh = qHTS Assay for Inhibitors of Firefly Luciferase | Luciferin 4-monooxygenase (Photinus pyralis), P08659 | purified firefly luciferase, luminescence, 8 min | Potency, µM (titrated, usually from 57.1 µM), actives largely listed as inhibitors | 72,000 tested, 2.2% active | AID 411, 2009; further: nearly all actives have a fitted effect of over 40% in size
Target sequence (P08659 whole entry, looked up): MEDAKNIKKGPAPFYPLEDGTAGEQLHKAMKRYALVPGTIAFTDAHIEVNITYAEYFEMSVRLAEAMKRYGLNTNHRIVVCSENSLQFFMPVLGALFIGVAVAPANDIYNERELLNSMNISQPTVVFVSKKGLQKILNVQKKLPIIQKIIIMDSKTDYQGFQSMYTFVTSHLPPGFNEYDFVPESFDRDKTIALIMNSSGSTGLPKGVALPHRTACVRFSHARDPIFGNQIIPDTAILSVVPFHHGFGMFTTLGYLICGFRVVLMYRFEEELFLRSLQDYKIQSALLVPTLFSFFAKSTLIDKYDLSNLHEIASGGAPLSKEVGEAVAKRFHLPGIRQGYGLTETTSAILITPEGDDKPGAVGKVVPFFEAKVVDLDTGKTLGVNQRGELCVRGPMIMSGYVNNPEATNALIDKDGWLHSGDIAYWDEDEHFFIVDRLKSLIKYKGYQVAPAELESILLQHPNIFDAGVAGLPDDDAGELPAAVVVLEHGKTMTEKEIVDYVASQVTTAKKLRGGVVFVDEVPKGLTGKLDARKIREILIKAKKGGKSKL
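Luminescence read-out after 8 min at room temperature; enzyme reaction used luciferin plus 10 uM ATP (linear range) in imidazole buffer pH 7.2 with KCl, MgCl2, Tween 20 and BSA. Each sample was run as a titration.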
p53ts 39C tox = qHTS Screen for Compounds that Selectively Target Cancer Cells with p53 Mutations: Cytotoxicity of p53ts Cells at the Nonpermissive Temperature; Potency, µM (titrated, usually from 46.1 µM), actives largely listed as cytotoxic; H1299-p53A138V viability at 39C, ATP luminescence, 24 h; 130,000 tested, 1.5% active; further: nearly all actives have a fitted effect of over 55% in size
Of the large screens only hits and unclear results are named; the others gave an inactive call. The call rests on the fitted dose curve; in most records, active means well fitted curve in the direction sought with a large enough effect; inconclusive means small, poorly fitted or top-dose-only effect, or another doubt; inactive means no such curve, though single readings can be large; an effect the other way counts as inactive or inconclusive.

COc1ccc(NC(=O)c2c(C)oc3ccc(O)c(CN4CCCC(C)C4)c23)cc1Cl (centres undefined)	p53ts 32C kill inconclusive, p53ts 39C tox 31.6µM (no result: Luciferase inh)
Cc1ccccc1CN1C(=O)c2ccccc2Sc2ccc(C(=O)NC3CCCCC3)cc21	none (no result: Luciferase inh)
COc1ccc2[nH]cc(CCNC(=O)Nc3cc(C)cc(C)c3)c2c1	p53ts 39C tox 13µM (no result: Luciferase inh)
COc1cccc(-c2nc(NC3CCNCC3)c3ccccc3n2)c1	p53ts 32C kill inconclusive, p53ts 39C tox 16µM
O=C(Nc1cccc(Cn2cccn2)c1)c1cc2c(s1)CCCC2	Luciferase inh 13µM
CCc1ccc(OCC(=O)Nc2ccc3c(c2)c2ccccc2n3CC)c(Br)c1	p53ts 39C tox 12.6µM (no result: Luciferase inh)
CCOc1ccc(NC(=O)CSc2oc(-c3ccc(C)cc3)nc2S(=O)(=O)c2ccc(C)cc2)cc1	p53ts 32C kill 12.6µM, p53ts 39C tox 0.794µM (no result: Luciferase inh)
COc1ccc(CNc2ncncc2-c2ccc(C(=O)N(C)C)cc2)c(OC)c1	none
COc1ccc(C(=O)/C=C/Nc2cc(C)on2)c(OC)c1	Luciferase inh 3.2µM
CCN1CCc2c(sc(NC(=O)c3ccc(S(=O)(=O)N(C)C4CCCCC4)cc3)c2C(N)=O)C1	p53ts 39C tox inconclusive (no result: Luciferase inh)
CCCOc1ccc(-c2nn(-c3ccccc3)cc2C2NC(=O)NC(C)=C2C(=O)OC)cc1C (centres undefined)	p53ts 39C tox inconclusive (no result: Luciferase inh)
COc1cc([C@@H]2Oc3cc([C@H]4Oc5cc(O)cc(O)c5C(=O)[C@H]4O)ccc3O[C@H]2CO)ccc1O	none
Cc1nc2ccccc2c2oc(C(=O)N3CCN(C(=O)c4ccco4)CC3)cc12	none
COc1ccc(NC(=O)c2c(NCc3ccc(N(C)C)cc3)sc3c2CCC3)cc1	none (no result: Luciferase inh)
CCOC(=O)c1ccc(NC(=O)CSc2nc3c(c(=O)n2C)SC(C)C3)cc1 (centres undefined)	p53ts 32C kill 7.94µM, p53ts 39C tox 12.6µM
COc1ccccc1CNc1cc(-c2ccccc2)nc2nncn12	none (no result: Luciferase inh)
O=C(Nc1cccc2cccnc12)[C@@H]1[C@@H](C(=O)O)[C@H]2CC[C@@H]1O2	none
CCOc1ccc(-c2nnc(SCC(=O)NCc3ccc(Cl)cc3)o2)cc1	none (no result: Luciferase inh)
COc1cccc(-c2nc(NCc3ccc(OC)cc3OC)c3ccccc3n2)c1	none
CCCC1C(c2ccco2)NC(c2ccco2)CC1(C)O (centres undefined)	Luciferase inh 13µM
C/C(CCC(=O)OC[C@@H]1O[C@H](C#Cc2ccccc2)C=C[C@@H]1Oc1ccc(C)cc1)=N/O[C@@H](C)c1cn([C@H]2COC[C@H]2O)nn1	none
Nc1ccc2oc(-c3ccccn3)nc2c1	p53ts 32C kill inconclusive, Luciferase inh 20µM, p53ts 39C tox inconclusive
COc1cccc2c1cc1c(=O)n(CC(=O)N3CCN(c4cccc(C)c4)C(C)C3)nc(C)n12 (centres undefined)	none (no result: Luciferase inh)
CCc1ccc2oc(-c3ccc(C)c(NC(=O)c4ccc(C#N)cc4F)c3)nc2c1	none (no result: Luciferase inh)
CC1(C)Oc2ccc(NC(=O)C3COc4ccccc4O3)cc2O1 (centres undefined)	p53ts 32C kill inconclusive, Luciferase inh 13µM, p53ts 39C tox inconclusive
O=C(Nc1nc2c(Cl)cccc2s1)c1ccc(Br)o1	none
CCC(C)NC(=O)CSc1c2c(nc3cc(Cl)ccc13)CCCC2 (centres undefined)	none (no result: Luciferase inh)
CCOC(=O)c1ccc(NC(=O)C(CC)Sc2nncn3c2cc2oc(C)cc23)cc1 (centres undefined)	none (no result: Luciferase inh)
COC(=O)c1ccccc1NC(=O)Cn1ncc2c(C)n(Cc3ccc(F)cc3)c(C)c2c1=O	none (no result: Luciferase inh)
O=C(C1CCC(Cn2c(=O)c3sccc3n(Cc3cccc(F)c3)c2=O)CC1)N1CCCCC1 (centres undefined)	none (no result: Luciferase inh)
O=C1/C(=C/Nc2ccc3c(c2)OCO3)CCc2ccccc21	p53ts 32C kill 4µM, Luciferase inh 0.63µM, p53ts 39C tox 6.3µM
O=C(OCc1nc2ccccc2s1)c1ccc(Br)s1	none
CCN(CC)c1nc2c(S(=O)(=O)c3cccc(Cl)c3)nnn2c2ccsc12	none (no result: Luciferase inh)
Cc1cc(=O)n2[nH]c(-c3ccccc3Cl)cc2n1	p53ts 32C kill inconclusive, Luciferase inh 16µM
COc1ccc(-c2noc(CC(=O)N(C)c3cccc(C)c3)n2)cc1	none (no result: Luciferase inh)
COc1ccc(-n2nnnc2S(=O)(=O)CC(=O)N2CCCCC2)cc1	p53ts 32C kill 20µM, p53ts 39C tox inconclusive
CCSc1nc(-c2ccccc2OC)nc2c1Cc1c(CO)cnc(C)c1O2	none (no result: Luciferase inh)
CCCCOc1ccc(C2c3c(-c4ccccc4O)n[nH]c3C(=O)N2Cc2ccncc2)cc1OC (centres undefined)	none (no result: Luciferase inh)
Cc1ccc2onc(CC(=O)Nc3ccc(C(C)C)cc3)c2c1	none (no result: Luciferase inh)
CCOc1ccc(OCC)c(NC(=O)c2csc3c2CCCC3)c1	none (no result: Luciferase inh)
COc1cc(C(=O)Oc2c(CN3CCOCC3)cc(Cl)c3cccnc23)cc(OC)c1OC	p53ts 32C kill inconclusive, p53ts 39C tox 12.6µM
CCc1nn(CC(=O)NCCCN(CC(C)C)CC(C)C)c(=O)c2cc3sc(C)cc3n12	none (no result: Luciferase inh)
O=c1cc(-c2ccccc2)oc2cc(O)c(O)c(O)c12	p53ts 32C kill inconclusive, p53ts 39C tox 0.63µM
CCc1cccc(NC(c2ccccc2)c2nnc(-c3ccccc3F)o2)c1 (centres undefined)	none (no result: Luciferase inh)
Oc1ccccc1-c1cc(-c2ccccc2Cl)[nH]n1	Luciferase inh 13µM
Cc1ccc(OCCCn2c(CCNC(=O)C3CCCCC3)nc3ccccc32)c(C)c1	p53ts 39C tox inconclusive (no result: Luciferase inh)
CCc1ccc(NC(=O)CSc2nc3n[nH]c(C)c3c(=N)n2-c2ccc(C)cc2)cc1	p53ts 32C kill inconclusive, p53ts 39C tox 20µM (no result: Luciferase inh)
Cc1ccc(CNc2nc(-c3ccco3)nn2C(=O)c2ccccc2[N+](=O)[O-])cc1	p53ts 32C kill inconclusive, p53ts 39C tox 10µM (no result: Luciferase inh)
CCOC(=O)c1ccc(N2C(=O)c3n[nH]c(-c4cccs4)c3C2c2ccc(OCC)cc2)cc1 (centres undefined)	p53ts 39C tox inconclusive (no result: Luciferase inh)
O=C(CSc1ncc2c(n1)-c1ccccc1N(Cc1ccc(F)cc1)S2(=O)=O)NCc1ccccc1	none (no result: Luciferase inh)
O=C(Nc1ccc(NC(=O)C23CC4CC(CC(C4)C2)C3)cn1)c1ccco1	none
Cc1nnc(SC(C)C(=O)Nc2ccc3c(c2)OCCO3)s1 (centres undefined)	none
c1cc2c(cc1-c1cnc3n1CCC3)OCCO2	p53ts 32C kill inconclusive, p53ts 39C tox 12.6µM
O=C(Cn1cc(S(=O)(=O)Cc2ccc(F)cc2)c2ccccc21)NCCc1ccccc1	none (no result: Luciferase inh, p53ts 39C tox)
CC(C)C(=O)Nc1ccc(NC(=O)c2cc3ccccc3o2)cc1	none
COc1ccc(-c2cc(C(C)=O)c(C)n2CCC(=O)Nc2cccc(C)c2C)cc1	none (no result: Luciferase inh)
NC1=NC(c2ccc(Br)cc2)n2c(nc3ccccc32)N1 (centres undefined)	none
CCN(Cc1ccccc1)c1ncnc2c1cnn2-c1ccc(F)cc1	p53ts 39C tox inconclusive (no result: Luciferase inh)
O=C(Oc1cccc(-n2cnnn2)c1)c1sc2ccccc2c1Cl	none
CC(CNC(=O)c1ccc2c(c1)nc1n2CCCCC1)c1ccccc1 (centres undefined)	p53ts 32C kill inconclusive, p53ts 39C tox 12.6µM (no result: Luciferase inh)
CCOCCCNC(=O)NC(CCC(C)C)c1c(-n2cccc2)sc2c1CCN(C)C2 (centres undefined)	none (no result: Luciferase inh, p53ts 39C tox)
CC(C)(C)C(=O)Nc1nnc2n1CCS2	p53ts 39C tox inconclusive (no result: Luciferase inh)
COc1ccc2oc(-c3ccc(C)c(NC(=O)c4ccc(-c5ccccc5[N+](=O)[O-])o4)c3)nc2c1	p53ts 39C tox 10µM (no result: Luciferase inh)
COc1ccc(CCNC(=O)c2cn(C)c3ccc(S(=O)(=O)N(C)C)cc3c2=O)cc1OC	none (no result: Luciferase inh)
COc1ccc(C(=O)Oc2c(CN3CCOCC3)cc(Cl)c3cccnc23)cc1	p53ts 39C tox inconclusive
COc1ccc(-n2c(/C=C/c3cccc(C(F)(F)F)c3)nc3ccccc3c2=O)cc1Cl	none (no result: Luciferase inh)
Cc1ccc2c(CC(=O)N(Cc3ccc(Cl)cc3)Cc3ccco3)coc2c1	p53ts 39C tox inconclusive (no result: Luciferase inh)

High-throughput results: PubChem BioAssay, National Center for Advancing Translational Sciences (NCATS)
